The record followed here is PubChem BioAssay (EPA / NIEHS).

Several values for one entry are separate records, joined by “and”; a condition that tells them apart may be missing. Equal values may be shown once. Records with an inconclusive call do not appear. More than one record can exist for a structure, and the calls need not agree. Activity calls are given as the source filed them. How the source made its calls, unless noted: active means hit-call score of the fitted dose curve at least 0.9, where 1 is the maximum; inactive means score below 0.9.

Assay [1] has as its target human Retinoid X Receptor beta (RXRb), RXRB (gene 6257) (UniProt P28702). The experiment in a line: ATG_RXRb_TRANS: Attagene TRANS-FACTORIAL HepG2 Assay for human Retinoid X Receptor beta (RXRb) (AID 2283013; active means hit-call score of the fitted dose curve at least 0.9, where 1 is the maximum). A digest of the protocol: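 HepG2 cells transiently transfected with multiplexed reporter units driven by GAL4-UAS and exogenous chimeric NR-Gal4 proteins; treated 24 h. Reporter mRNA measured by RT-PCR, 6-FAM labelling and capillary electrophoresis; gain-of-signal fitted versus DMSO baseline.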

Assay [2] concerns the target human Vitamin D Receptor (VDR), VDR (gene 7421) (UniProt P11473). The experiment in a line: ATG_VDR_TRANS: Attagene TRANS-FACTORIAL HepG2 Assay for human Vitamin D Receptor (VDR) (AID 2283022; active means hit-call score of the fitted dose curve at least 0.9, where 1 is the maximum). In a few lines:
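HepG2 cells were transiently transfected with GAL4-UAS reporter units and a chimeric VDR-Gal4 construct, then dosed for 24 hours. Reporter mRNA was quantified by RT-PCR, fluorescent labeling, HpaI digestion and capillary electrophoresis; gain of signal analysed vs DMSO.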

The target in assay [3] is human Thyroid Receptor alpha (THRa1), THRA (gene 7067) (UniProt P10827). The assay is described as follows: ATG_THRa1_TRANS: Attagene TRANS-FACTORIAL HepG2 Assay for human Thyroid Receptor alpha (THRa1) (AID 2283014; active means hit-call score of the fitted dose curve at least 0.9, where 1 is the maximum). In a few lines:
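HepG2 cells transiently transfected with chimeric NR-Gal4 and GAL4-UAS reporter units, dosed 24 h. Reporter mRNA quantified by RT-PCR, fluorescent labeling, HpaI digestion and capillary electrophoresis; gain-of-signal fit versus DMSO.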

Read-out in assay [4]: E-selectin (Homo sapiens) (UniProt P16581)
The experiment in a line: BSK_3C_Eselectin: BioMAP Diversity Plus: 3C Assay for Eselectin Biomarker Activity (AID 2283015).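 On outcome: cell surface E-selectin protein quantified by ELISA 24 h after dosing.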 The following applies: primary human endothelial cells (HUVEC); actives raise or lower the signal. In a few lines: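 Primary human umbilical vein endothelial cells (3C system), read 24 h after compound addition; E-selectin measured by ELISA. Bidirectional curve fitting against DMSO baseline; cytotoxicity by parallel SRB total-protein staining.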

Read-out in assay [5]: Interleukin-1 alpha (IL1a), IL1A (gene 3552)
The assay is described as follows: BSK_BE3C_IL1a: BioMAP Diversity Plus: BE3C Assay for Interleukin-1 alpha (IL1a) Biomarker Activity (AID 2283016). The following applies: primary human bronchial epithelial cells; actives raise or lower the signal. In a few lines:
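Human primary bronchial epithelial cells (BE3C system) were dosed with compound and IL-1a measured by ELISA 24 h later. Activity was fitted bidirectionally against DMSO baseline; cytotoxicity was tracked in parallel cultures by SRB total-protein staining.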

Read-out in assay [6]: Monocyte Chemoattractant Protein-1 (MCP1), CCL2 (gene 6347)
The assay is described as follows: BSK_3C_MCP1: BioMAP Diversity Plus: 3C Assay for Monocyte Chemoattractant Protein-1 (MCP1) Biomarker Activity (AID 2283017). The following applies: primary human endothelial cells (HUVEC); actives raise or lower the signal. A digest of the protocol: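 Human umbilical vein endothelial cells (3C system) exposed to chemicals for 24 h; MCP-1 quantified by ELISA against the DMSO baseline with bidirectional fitting, and parallel SRB staining used to assess cytotoxicity.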

Read-out in assay [7]: Monocyte Chemoattractant Protein-1 (MCP1), CCL2 (gene 6347)
The assay is described as follows: BSK_4H_MCP1: BioMAP Diversity Plus: 4H Assay for Monocyte Chemoattractant Protein-1 (MCP1) Biomarker Activity (AID 2283018). To be noted: primary human endothelial cells (HUVEC); actives raise or lower the signal. In a few lines:
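Human umbilical vein endothelial cells (4H system) dosed with chemical; MCP-1 measured by ELISA 24 h after dosing. Bidirectional curve fitting against DMSO negative control as baseline; parallel SRB total-protein staining tracks overt cytotoxicity.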

Read-out in assay [8]: Human Leukocyte Antigen - DR isotype (HLADR), HLA-DRA (gene 3122)
The assay is described as follows: BSK_3C_HLADR: BioMAP Diversity Plus: 3C Assay for Human Leukocyte Antigen - DR isotype (HLADR) Biomarker Activity (AID 2283019). To be noted: primary human endothelial cells (HUVEC); actives raise or lower the signal. In a few lines:
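HUVEC monoculture, HLA-DR measured by ELISA 24 h after chemical dosing. Fitted bidirectionally against DMSO baseline; parallel SRB staining assessed cytotoxicity, with 3C proliferation read by SRB at 48 h.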

Read-out in assay [9]: Interleukin-8 (IL8), CXCL8 (gene 3576)
The experiment in a line: BSK_3C_IL8: BioMAP Diversity Plus: 3C Assay for Interleukin-8 (IL8) Biomarker Activity (AID 2283020). The following applies: primary human endothelial cells (HUVEC); actives raise or lower the signal. In a few lines: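 Primary human umbilical vein endothelial cells (3C system) were exposed to test chemical for 24 h, then IL-8 was quantified by ELISA. Responses were fitted bidirectionally against DMSO vehicle as baseline.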

Read-out in assay [10]: Monokine induced gamma interferon (MIG), CXCL9 (gene 4283)
The experiment in a line: BSK_3C_MIG: BioMAP Diversity Plus: 3C Assay for Monokine induced gamma interferon (MIG) Biomarker Activity (AID 2283021). To be noted: primary human endothelial cells (HUVEC); actives raise or lower the signal. A digest of the protocol: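 Primary human umbilical vein endothelial cells in the 3C system were exposed to chemical for 24 h, after which MIG was quantified by ELISA. Activity was fitted bidirectionally against DMSO as negative control and baseline.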

Assay [11] can be described thus: BSK_3C_SRB: Viability Assessment in the BioMAP Diversity Plus: 3C Assay (AID 2283023).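 Further: fitted both ways against DMSO so a hit may be signal rise or drop.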 To be noted: primary human endothelial cells (HUVEC). In a few lines: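 Human umbilical vein endothelial cells in the 3C system, treated 24 h. Total protein measured by 0.1% sulforhodamine B staining after 10% TCA fixation, read at 560 nm; bidirectional fit versus DMSO.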
Read-out in assay [12]: Matrix Metallopeptidase 1 (MMP1), MMP1 (gene 4312)
The experiment in a line: BSK_BE3C_MMP1: BioMAP Diversity Plus: BE3C Assay for Matrix Metallopeptidase 1 (MMP1) Biomarker Activity (AID 2283024). The following applies: primary human bronchial epithelial cells; actives raise or lower the signal. A digest of the protocol:
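Primary human bronchial epithelial cells were dosed with test chemicals, and MMP1 levels were measured by ELISA 24 h later. Data were fitted bidirectionally against DMSO as the negative control and activity baseline.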

Read-out in assay [13]: Pselectin, SELP (gene 6403)
The assay is described as follows: BSK_4H_Pselectin: BioMAP Diversity Plus: 4H Assay for Pselectin Biomarker Activity (AID 2283026). To be noted: primary human endothelial cells (HUVEC); actives raise or lower the signal. In a few lines:
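Primary human umbilical vein endothelial cells were exposed to test chemical for 24 h, then cell-surface P-selectin was quantified by ELISA. Activity was fitted bidirectionally against DMSO as negative control and baseline.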

A short description of assay [14]: BSK_4H_SRB: Viability Assessment in the BioMAP Diversity Plus: 4H Assay (AID 2283027).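 Further: cells exposed to compound for 24 h before staining; curves fitted both ways versus DMSO so AC50 may be loss or gain.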 The following applies: primary human endothelial cells (HUVEC). In a few lines:
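Absorbance at 560 nm of SRB-stained total protein served as the viability read-out in confluent primary human umbilical vein endothelium 24 h after chemical treatment. Curves were fitted bidirectionally against DMSO as negative control.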

A short description of assay [15]: BSK_BE3C_SRB: Viability Assessment in the BioMAP Diversity Plus: BE3C Assay (AID 2283028). The following applies: primary human bronchial epithelial cells. A digest of the protocol:
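Human bronchial epithelial primary cells in confluent culture, 24 h after chemical dosing; total protein by 0.1% SRB staining after 10% TCA fixation, read at 560 nm. Bidirectional fitting versus DMSO baseline.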

Read-out in assay [16]: Urokinase-type plasminogen activator receptor (uPAR), PLAUR (gene 5329)
The assay is described as follows: BSK_4H_uPAR: BioMAP Diversity Plus: 4H Assay for Urokinase-type plasminogen activator receptor (uPAR) Biomarker Activity (AID 2283030). The following applies: primary human endothelial cells (HUVEC); actives raise or lower the signal. A digest of the protocol:
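Human umbilical vein endothelial cells in the 4H system, 24 h after chemical dosing. Cell-surface uPAR measured by ELISA, fitted in both directions versus DMSO; cytotoxicity checked by SRB total protein in parallel cultures.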

Read-out in assay [17]: Vascular endothelial growth factor receptor 2 (Homo sapiens) (UniProt P35968)
The assay is described as follows: BSK_4H_VEGFRII: BioMAP Diversity Plus: 4H Assay for Vascular endothelial growth factor receptor 2 (VEGFR2) Biomarker Activity (AID 2283031).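 On AC50: cell-surface VEGFR2 protein level quantified by ELISA.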 To be noted: primary human endothelial cells (HUVEC); actives raise or lower the signal. A digest of the protocol:
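Primary human umbilical vein endothelial cells (4H system), 24 h exposure; cell-surface VEGFR2 measured by ELISA. Bidirectional fitting versus DMSO; cytotoxicity checked in parallel by SRB total-protein staining.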

Read-out in assay [18]: Human Leukocyte Antigen - DR isotype (HLADR), HLA-DRA (gene 3122)
The assay is described as follows: BSK_BE3C_HLADR: BioMAP Diversity Plus: BE3C Assay for Human Leukocyte Antigen - DR isotype (HLADR) Biomarker Activity (AID 2283032). To be noted: primary human bronchial epithelial cells; actives raise or lower the signal. A digest of the protocol: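 Human primary bronchial epithelial cells in the BE3C system were exposed to chemicals for 24 h, after which HLA-DR levels were quantified by ELISA. Activity was fitted bidirectionally, gain or loss of signal, against DMSO as negative control and baseline.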

Read-out in assay [19]: Vascular cell adhesion molecule 1 (VCAM1), VCAM1 (gene 7412)
The assay is described as follows: BSK_4H_VCAM1: BioMAP Diversity Plus: 4H Assay for Vascular cell adhesion molecule 1 (VCAM1) Biomarker Activity (AID 2283033). The following applies: primary human endothelial cells (HUVEC); actives raise or lower the signal. In a few lines:
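Primary human umbilical vein endothelial cells were exposed to chemicals for 24 h, after which VCAM-1 was quantified by ELISA. Responses were fitted bidirectionally against DMSO as negative control and activity baseline.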

human Vitamin D Receptor (VDR), VDR (gene 7421), sequence (P11473 whole entry, looked up, the tested form may be a part): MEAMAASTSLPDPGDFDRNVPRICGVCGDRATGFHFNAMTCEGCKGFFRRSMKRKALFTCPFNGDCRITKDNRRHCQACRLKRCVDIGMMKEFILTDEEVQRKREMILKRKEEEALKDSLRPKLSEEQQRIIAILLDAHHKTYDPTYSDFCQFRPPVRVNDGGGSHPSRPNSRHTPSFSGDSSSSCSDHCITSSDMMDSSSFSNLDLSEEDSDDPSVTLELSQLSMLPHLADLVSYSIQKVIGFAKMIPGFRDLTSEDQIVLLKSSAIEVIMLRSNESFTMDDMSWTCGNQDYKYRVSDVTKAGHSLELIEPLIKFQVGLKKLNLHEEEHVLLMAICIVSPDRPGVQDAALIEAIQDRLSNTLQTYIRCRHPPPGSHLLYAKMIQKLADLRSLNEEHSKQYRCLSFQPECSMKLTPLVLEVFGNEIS
human Retinoid X Receptor beta (RXRb), RXRB (gene 6257), sequence (P28702 whole entry, looked up, the tested form may be a part): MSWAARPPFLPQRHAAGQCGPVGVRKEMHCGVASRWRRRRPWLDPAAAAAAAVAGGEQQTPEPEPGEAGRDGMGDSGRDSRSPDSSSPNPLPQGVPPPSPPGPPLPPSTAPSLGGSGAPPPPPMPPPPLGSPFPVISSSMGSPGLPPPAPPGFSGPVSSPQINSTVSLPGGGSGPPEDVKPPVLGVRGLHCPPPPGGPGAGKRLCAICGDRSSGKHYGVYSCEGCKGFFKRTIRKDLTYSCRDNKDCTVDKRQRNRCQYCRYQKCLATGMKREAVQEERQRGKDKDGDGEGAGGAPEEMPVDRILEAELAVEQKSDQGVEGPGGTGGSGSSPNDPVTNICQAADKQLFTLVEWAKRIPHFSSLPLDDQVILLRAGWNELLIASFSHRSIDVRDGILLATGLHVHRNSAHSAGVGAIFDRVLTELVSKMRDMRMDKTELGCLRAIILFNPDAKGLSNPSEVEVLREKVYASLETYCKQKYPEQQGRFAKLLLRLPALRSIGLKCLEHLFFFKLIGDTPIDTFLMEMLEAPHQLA
human Thyroid Receptor alpha (THRa1), THRA (gene 7067), sequence (P10827 whole entry, looked up, the tested form may be a part): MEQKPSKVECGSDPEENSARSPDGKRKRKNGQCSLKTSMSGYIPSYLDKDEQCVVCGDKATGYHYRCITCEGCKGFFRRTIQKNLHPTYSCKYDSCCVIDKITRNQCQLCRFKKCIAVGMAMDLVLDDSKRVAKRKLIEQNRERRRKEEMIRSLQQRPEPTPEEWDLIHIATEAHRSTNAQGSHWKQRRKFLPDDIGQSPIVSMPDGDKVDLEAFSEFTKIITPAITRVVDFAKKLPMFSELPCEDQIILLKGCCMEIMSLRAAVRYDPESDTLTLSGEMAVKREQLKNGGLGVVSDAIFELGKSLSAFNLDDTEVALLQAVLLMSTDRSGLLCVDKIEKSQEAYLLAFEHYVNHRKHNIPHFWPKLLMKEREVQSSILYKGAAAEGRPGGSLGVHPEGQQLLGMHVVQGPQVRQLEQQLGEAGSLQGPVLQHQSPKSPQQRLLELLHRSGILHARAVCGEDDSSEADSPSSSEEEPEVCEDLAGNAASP
E-selectin (Homo sapiens), sequence (P16581 whole entry, looked up): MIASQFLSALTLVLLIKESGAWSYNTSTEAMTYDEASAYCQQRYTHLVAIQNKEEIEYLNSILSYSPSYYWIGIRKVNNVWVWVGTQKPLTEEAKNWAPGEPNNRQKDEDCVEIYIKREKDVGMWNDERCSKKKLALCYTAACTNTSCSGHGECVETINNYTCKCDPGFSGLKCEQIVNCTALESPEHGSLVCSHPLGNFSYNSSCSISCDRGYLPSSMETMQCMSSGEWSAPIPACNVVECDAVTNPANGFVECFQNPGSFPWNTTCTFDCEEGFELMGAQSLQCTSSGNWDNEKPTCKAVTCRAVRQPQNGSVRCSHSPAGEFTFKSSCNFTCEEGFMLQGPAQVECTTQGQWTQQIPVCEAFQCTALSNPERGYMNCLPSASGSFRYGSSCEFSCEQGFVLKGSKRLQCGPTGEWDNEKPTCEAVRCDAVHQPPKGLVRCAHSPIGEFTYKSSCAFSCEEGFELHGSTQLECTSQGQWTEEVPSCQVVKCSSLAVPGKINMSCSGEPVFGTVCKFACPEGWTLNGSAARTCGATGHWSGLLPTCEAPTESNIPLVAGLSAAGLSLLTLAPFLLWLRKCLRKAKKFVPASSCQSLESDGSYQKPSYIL

On to `O=c1c2ccccc2nnn1CCl`, for which the compound was classed as inactive in assay [1] and in assay [2].

As to `O=C1c2cccc(O)c2C(=O)c2c(O)cc(CO)cc21`, the outcome in assay [1], in assay [3] and in [2] was inactive.

As to `CC(C)=CCCC(C)C=O` (stereo unspecified), the outcome in [1], in [3] and in assay [2] was inactive.

Turning to `Cc1ccc(C2OC[C@@H]3OC(c4ccc(C)cc4)O[C@H]([C@H](O)CO)[C@@H]3O2)cc1` (stereo partly specified), the compound was classed as inactive in assay [1], in assay [3] and in assay [2].

Turning to `CCCCC/C=C\CCC=O`, the call in assay [1] and in assay [2] was inactive.

Regarding `CC(=O)Nc1ccc2c(c1)Cc1cc(NC(C)=O)ccc1-2`, the call in assay [1], in assay [3] and in assay [2] was inactive.

Take `Cc1cc(C)c(C)c(C)c1`: the outcome in assay [1] and in assay [3] was inactive.

Broadly, the AC50 is the midpoint of the concentration-response curve, whichever way the signal moves. As to `Nc1ccc(N)c(Cl)c1`, the result in assay [1], in [4], in [5], in assay [9], in [10] and in assay [15] was inactive. Also, the result in assay [16], in assay [17] and in [18] was inactive. Further, the AC50 was 5.26 µM (active) in assay [4]; 20 µM (active) in [5]; 32.4 µM (active) and 31.9 µM (active) in assay [6]; 26.1 µM (active) and 14.6 µM (active) in assay [7]; 30.2 µM (active) and 31.4 µM (active) in assay [8]; 28.6 µM (active) and 30.6 µM (active) in assay [11]. Moreover, the half-maximal activity concentration (AC50) is 150 nM (active) and 1.5 µM (active) in [12]; 6.21 µM (active) and 3.97 µM (active) in assay [13]; 27.4 µM (active) and 30.5 µM (active) in assay [14]; 10.2 µM (active) in assay [17]; 20 µM (active) and 19.6 µM (active) in assay [19].

With `CCCOCCOCCOCCO`, the call in [1] and in assay [2] was inactive.

As for `COc1ccc(-c2coc3cc(O)ccc3c2=O)cc1`, the compound was called inactive in [1].
